In PubChem BioAssay AID624418 (National Center for Advancing Translational Sciences (NCATS), 2012):
The campaign covered roughly 410,000 compounds. About 530 (0.13%) were called active. Roughly 5% stayed inconclusive and do not appear here. Calls follow the shape of the dose curve; as a rule, active = well fitted inhibition curve with a large enough effect; inconclusive = small, poorly fitted or top-dose-only effect, or another doubt; inactive = no such curve, though single readings can be large or run the other way. What follows is part of a selection rich in actives, with near analogues and random picks from the rest.
% is scaled to controls: 0 for no effect and ±100 for the full control effect; potency is read from the fitted curve at half-maximal effect.

Assay: qHTS of GLP-1 Receptor Inverse Agonists: Cytotox Screen;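 also: loss of luciferase light is scored as toxicity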
Conditions: HEK293 cAMP-luciferase reporter cells, luminescence, 24 h; series mostly up to 38.3 µM; activity change, negative = inhibition: at the top concentration
Excerpt: The overall goal of this project was to develop a novel assay for discovering small molecule ligands for class B1 G protein-coupled receptors (GPCRs). Very few agonists (or inverse agonists) with generally weak activity for this entire group of physiologically important receptors are known to date. To establish proof-of-principle that this critical bottleneck can be overcome with a suitable screening approach, our studies focused on the class B1 receptor for glucagon-like peptide-1 (GLP-1R), a potential therapeutic target for diabetes and neurodegenerative disease.
The assay was developed using a cell-based functional readout. Toward this goal, stably transfected HEK293 cell clones were established that co-express (i) a cAMP-responsive luciferase reporter gene, and (ii) constitutively active GLP-1R that upon ligand interaction inhibit (inverse agonists) the luciferase activity. In addition, two control cell lines were developed: (i) one that express only the cAMP-responsive reporter gene to enable initial exclusion of GLP-1R independent effects of candidate probes; and (ii) one with the reported gene cloned with another constitutively active orphan receptor GPR119 to enable exclusion of GLP-1R independent inhibitor effects of candidate inverse agonists.
To that end, this assay was optimized for 1536-well format and screened against the MLSMR. Then the same collection was run in this cytotoxicity assay where inhibition was the undesired outcome.
NIH Molecular Libraries Probe Production Network [MLPCN]
NIH Chemical Genomics Center [NCGC]
PI Name: Martin Beinborn, Tufts Medical Center
Six ul of cell suspension (200 cells/uL in DMEM + 10% Nu serum + 1% pen-strep) is dispensed in a white solid 1536-well plate. The plates are incubated for 12 hours at 37 deg C at 5% CO2 followed by addition of 23 nL compounds. After 24 hr incubation at 37 deg C and 5% CO2, 3 uL of luciferase assay detection reagent is added. A luminescence read is obtained on the PerkinElmer Viewlux after 12 min incubation at room temperature.
With Fc1ccc(-c2ccc(NCCN3CCOCC3)nn2)cc1 the Potency was 10 µM (active).
With Cc1ccc2nc(CNC(=O)c3ccccc3)[nH]c2c1 the “activity change, negative = inhibition” value was 0.115% (inactive).
For CCOc1ccc(NC(=O)Cn2c(=O)n(CCCC(=O)NCc3ccc4c(c3)OCO4)c(=O)c3ccccc32)cc1, the “activity change, negative = inhibition” value was -8.13% (inactive).
For CCOc1ccc(NC(=O)CSc2c3c(nc4ccccc24)CCCC3)cc1, the “activity change, negative = inhibition” value was -14.3% (inactive).
For COC(=O)CN1C(=O)CSc2ccc(S(=O)(=O)Nc3cc(C)ccc3C)cc21, the “activity change, negative = inhibition” value was 0.545% (inactive).
With O=C(c1ccc2c(c1)N(Cc1ccccc1)C(=O)c1ccccc1S2(=O)=O)N1CCCC1 the “activity change, negative = inhibition” value was -15.1% (inactive).
In the case of COc1cc(C(=O)N2CCN(C(=O)COc3cccc(C)c3)CC2)cc(OC)c1OC, the “activity change, negative = inhibition” value is reported as -5.09% (inactive).
For O=c1c2ccccc2n(Cc2cccc(Cl)c2)c(=O)n1Cc1ccccc1, the “activity change, negative = inhibition” value was 0% (inactive).
For COCCNC(=O)CSc1c(C)cnc2c1c(=O)n(C)c(=O)n2C, the “activity change, negative = inhibition” value was 5.33% (inactive).
For COc1ccccc1NC(=O)CN1C(=O)c2ccccc2Sc2ccc(C(=O)N3CCCC3)cc21, the “activity change, negative = inhibition” value was 2.54% (inactive).
In the case of CCOC(=O)c1ccc(NC(=O)c2ncn(-c3ccccc3)n2)cc1, the “activity change, negative = inhibition” value is reported as 1.46% (inactive).
With O=C(Cn1ncc2c3ccccc3n(Cc3ccccc3)c2c1=O)NC1CCCCCC1 the “activity change, negative = inhibition” value was 1.54% (inactive).
In the case of CCCCN(CC(=O)Nc1cccc(S(=O)(=O)N2CCCC2)c1)Cc1nc2ccccc2c(=O)[nH]1, the “activity change, negative = inhibition” value is reported as 8.32% (inactive).
In the case of CCC1CCCCN1Cc1c(O)ccc2c(=O)c(Oc3ccccc3Cl)c(C(F)(F)F)oc12 (configuration not stated), the “activity change, negative = inhibition” value is reported as -12.2% (inactive).
With Cc1ccccc1-c1nc2cc(NC(=O)c3cccc(OCCC(C)C)c3)ccc2o1 the “activity change, negative = inhibition” value was -0.847% (inactive).
For COc1cccc(-c2nc(S(=O)(=O)c3ccc(C)cc3)c(NCc3ccccc3)o2)c1, the “activity change, negative = inhibition” value was 0% (inactive).
In the case of COC(=O)c1sccc1S(=O)(=O)N(CC(=O)Nc1ccc(C)c(F)c1)c1ccc(C)c(C)c1, the “activity change, negative = inhibition” value is reported as 11% (inactive).
With COc1ccc(-c2noc(CSc3nc(C)cc(=O)[nH]3)n2)cc1OC the “activity change, negative = inhibition” value was 4.68% (inactive).
In the case of CN(Cc1ccccc1)C(=O)CCS(=O)(=O)c1cc(Br)cc2c1N(C(=O)C1CC1)CC2, the “activity change, negative = inhibition” value is reported as 0% (inactive).
For COc1cc(C2c3c(oc4ccccc4c3=O)C(=O)N2c2nc(C)c(C)s2)ccc1O (configuration not stated), the “activity change, negative = inhibition” value was 0% (inactive).
With COc1c(Cl)cc(Cl)cc1C(=O)Nc1cccc2cccnc12 the “activity change, negative = inhibition” value was 1.03% (inactive).
In the case of COc1ccccc1CNc1nc2ccc(Cl)cc2n2cnnc12, the “activity change, negative = inhibition” value is reported as -12% (inactive).
With COc1ccc(C2CC(=O)Nc3c2c(=O)nc2c(C)cccn32)cc1OC (configuration not stated) the “activity change, negative = inhibition” value was -5.18% (inactive).
In the case of CCCNC(=O)c1ccc(Cn2c(SCC(N)=O)nc3ccccc3c2=O)cc1, the “activity change, negative = inhibition” value is reported as -2.77% (inactive).
For N#C/C(=C\c1ccccc1F)c1nc2ccccc2c(=O)[nH]1, the “activity change, negative = inhibition” value was 3.51% (inactive).
With COc1ccc(-c2cc(-c3nc(-c4cc(OC)c(OC)c(OC)c4)no3)[nH]n2)c(OC)c1 the “activity change, negative = inhibition” value was -21.5% (inactive).
For COc1ccc(-c2noc(CSc3nc4ccc(C)cc4[nH]3)n2)cc1, the “activity change, negative = inhibition” value was 3.26% (inactive).
For Cc1ccc(-n2ncc(C(=O)N(C)Cc3ccccc3)c2-n2cccc2)cc1, the “activity change, negative = inhibition” value was 6.28% (inactive).
In the case of CCOc1ccc(NC(=O)CN(Cc2ccccc2)S(=O)(=O)c2ccc(Cl)cc2)cc1, the “activity change, negative = inhibition” value is reported as 5.24% (inactive).
For O=c1[nH]c2cc(Br)ccc2n2cccc12, the “activity change, negative = inhibition” value was -1.34% (inactive).
For CC(C)(C)C1CCc2c(sc(NC(=O)c3ccccc3F)c2C(=O)N2CCCCC2)C1 (configuration not stated), the “activity change, negative = inhibition” value was -15.3% (inactive).
In the case of CC1CCCCN1CC(=O)N1CCCc2c1c(=O)oc1ccc(OCc3ccccc3)cc21 (configuration not stated), the “activity change, negative = inhibition” value is reported as 25.7% (inactive).
For O=S(=O)(c1ccc2nc(N3CCN(c4cccc(Cl)c4)CC3)ccc2c1)N1CCCCC1, the “activity change, negative = inhibition” value was -3.17% (inactive).
In the case of CCOc1ccc(S(=O)(=O)c2cn(Cc3ccc(OC)cc3)c3ccc(F)cc3c2=O)cc1, the “activity change, negative = inhibition” value is reported as 6.07% (inactive).
For Cc1csc(NC(=S)Nc2cccc(Cl)c2)n1, the Potency was 0.891 µM (active).
For COc1ccc(C2NC(=O)N(C)C3=C2C(=O)N(c2ccc(C(=O)O)cc2)C3)cc1 (configuration not stated), the “activity change, negative = inhibition” value was 5.54% (inactive).
With COc1ccc(NC(=O)N2CCCn3nc(C)cc32)cc1OC the “activity change, negative = inhibition” value was 1.04% (inactive).
In the case of O=C(CCOc1ccccc1)N(Cc1cccnc1)c1nc2ccc(Cl)cc2s1, the “activity change, negative = inhibition” value is reported as 18.2% (inactive).
With CCCCC(CC)CNC(=O)C1CCN(S(=O)(=O)c2cccc3nsnc23)CC1 (configuration not stated) the “activity change, negative = inhibition” value was 3.7% (inactive).
With CCN(CC(=O)NC(=O)NCc1ccccc1)Cc1nc2ccccc2c(=O)[nH]1 the Potency was 6.31 µM (active).
With CCCC(=O)Nc1ccc2oc(-c3ccc(O)c(Br)c3)nc2c1 the “activity change, negative = inhibition” value was 1.34% (inactive).
In the case of CCOc1ccc(N(Cc2ccccc2)C(=O)c2nc(SCC)ncc2Cl)cc1, the “activity change, negative = inhibition” value is reported as 1.37% (inactive).
For Cc1ccc(S(=O)(=O)c2nnn3c2nc(N2CCN(c4ccccc4F)CC2)c2cc(Cl)ccc23)cc1C, the “activity change, negative = inhibition” value was -2.54% (inactive).
With O=C(Nc1cccc(Cl)c1)c1csnn1 the “activity change, negative = inhibition” value was 0.685% (inactive).
In the case of CCCCCn1c(=O)[nH]c2cc(C(=O)Nc3cc(C)cc(C)c3)ccc2c1=O, the “activity change, negative = inhibition” value is reported as -1.84% (inactive).
In the case of O=C1/C(=C\c2ccc([N+](=O)[O-])cc2)CS(=O)(=O)C/C1=C/c1ccc([N+](=O)[O-])cc1, the Potency is reported as 3.16 µM (active).
In the case of CCOc1ccc(NC(=O)c2cc3c(=O)n(Cc4cccs4)ccc3nc2C)cc1, the “activity change, negative = inhibition” value is reported as -11.3% (inactive).
With CCN(CC(=O)Nc1ccc(Cl)c(S(=O)(=O)N(C)C)c1)Cc1nc2ccccc2c(=O)[nH]1 the activity change, negative = inhibition was 0.695% [at 0.307 µM] (inactive).
In the case of COc1ccc(-n2c(SC)nc3sc4c(c3c2=O)CCN(C(C)=O)C4)cc1, the “activity change, negative = inhibition” value is reported as 1.79% (inactive).
With COc1ccc(C(=O)CSc2c(C(C)C)cnc3c2c(=O)n(C)c(=O)n3C)cc1 the “activity change, negative = inhibition” value was -5.41% (inactive).
With COC(=O)c1c(NC(=O)c2ccc(Cl)c(Cl)c2)sc2c1CCCC2 the “activity change, negative = inhibition” value was -15.6% (inactive).
With CC(C)C12CN3CC(C(C)C)(CN(C1)C3c1ccc(OCc3ccccc3)cc1)C2=O (configuration not stated) the “activity change, negative = inhibition” value was -5.12% (inactive).
With COc1ccc(C(F)(F)F)cc1NC(=O)c1sc2nc(-c3cccs3)ccc2c1N the “activity change, negative = inhibition” value was 42.7% (inactive).
In the case of COc1ccc(NC(=O)Cn2c(=O)n(CCC(C)C)c(=O)c3cccnc32)cc1Cl, the “activity change, negative = inhibition” value is reported as -15.9% (inactive).
With CCOc1ccc(N(Cc2ccccc2)C(=O)c2nc(S(C)(=O)=O)ncc2Cl)cc1 the Potency was 7.94 µM (active).
In the case of CC(=O)N1c2ccccc2CC1C(=O)N1CCN(c2ccc(F)cc2)CC1 (configuration not stated), the “activity change, negative = inhibition” value is reported as -1.77% (inactive).
For CCc1ccccc1N1CN(Cc2ccco2)CNC1=S, the “activity change, negative = inhibition” value was 1.02% (inactive).
With COc1cccc(NC(=S)NC(=O)c2c(Cl)c(C)nn2C)c1 the “activity change, negative = inhibition” value was 0.241% (inactive).
With CCc1nc2nc(C)cc(Nc3ccc(F)c(Cl)c3)n2n1 the “activity change, negative = inhibition” value was 17.1% (inactive).
For CCOC(=O)c1ccc(CN(Cc2ccccc2)S(=O)(=O)c2ccc(Cl)cc2)cc1, the “activity change, negative = inhibition” value was -0.273% (inactive).
In the case of COc1ccc(CC(=O)N2N=C(C)CC2(O)C(F)(F)F)cc1 (configuration not stated), the Potency is reported as 6.31 µM (active).
With CCOCCCNC(=O)c1c(NC(=O)Cc2coc3c(C)c(C)ccc23)sc2c1CCC2 the “activity change, negative = inhibition” value was 23.9% (inactive).
